In PubChem BioAssay (Tox21):
Records with an inconclusive call do not appear. Where a call stands in place of a potency, no number is given. The source made the active and inactive calls. Calls come from the whole dose curve; as a rule, active = well fitted cell-killing curve with a large enough effect in the repeat runs; inconclusive = weak or mixed curves, or effect the other way; inactive = flat fitted curve, though single readings scatter. Where a SMILES comes first, the peptide text is derived from it. [ ]: non-standard residue; d: D form. pGlu = O=C1CC[C@@H](C(=O)O)N1

Experiment: qHTS assay to identify small molecule agonists of the androgen receptor (AR) signaling pathway in the presence of an antagonist - cell viability counter screen (AID 1259379);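 note: MDA-kb2 human breast cancer cells carrying an MMTV luciferase reporter; nearly all actives have a fitted effect of over 25% in size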
Conditions: MDA-kb2 viability, CellTiter-Fluor, 16 h; series mostly up to 92.4 µM
In short: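 In MDA-kb2 cells (human breast carcinoma, MMTV-luciferase), compounds at 15 concentrations plus 3.0uM nilutamide; 16 hr, 37C, 0% CO2; CellTiter-Fluor fluorescence read for viability.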
With `CC1(C)OC[C@@H](COC(=O)CCc2ccc(OC[C@@H](O)CNCCNC(=O)N3CCOCC3)cc2)O1` the Potency was “inactive”.
For `CCC(C(=O)NC(=O)NC(C)=O)c1ccccc1` (stereo not drawn), the Potency was “inactive”.
With `CC(C)(N)C#N` the Potency was “inactive”.
With `CN1C(C)(C)CC(O)CC1(C)C` the Potency was “inactive”.
In the case of `O=C(c1ccccc1)C1(O)CCCCC1`, the Potency was “inactive”.
With `[O-][n+]1cccc(CO)c1` the Potency was “inactive”.
For `CCNC(=O)[C@@H]1CCCN1C(=O)[C@H](CCCN=C(N)N)NC(=O)[C@H](CC(C)C)NC(=O)CNC(=O)[C@H](Cc1ccc(O)cc1)NC(=O)[C@H](CO)NC(=O)[C@H](Cc1c[nH]c2ccccc12)NC(=O)[C@H](Cc1cnc[nH]1)NC(=O)[C@@H]1CCC(=O)N1` ([pGlu]HWSYGLRP-NHEt), the Potency was “inactive”.
In the case of `CC(C)CC(C)(N)C#N` (stereo not drawn), the Potency was “inactive”.
For `O=C(O)CCSCCC(=O)O`, the Potency was “inactive”.
For `CC(COc1ccccc1)NN` (stereo not drawn), the Potency was “inactive”.
In the case of `C=CC(=O)OCCCl`, the Potency was “inactive”.
With `NS(=O)(=O)Cc1noc2ccccc12` the Potency was “inactive”.
For `CCNS(=O)(=O)c1ccc(C)cc1`, the Potency was “inactive”.
In the case of `CC(=O)NC(=O)c1ccccc1O`, the Potency was “inactive”.
In the case of `OCCCCCO`, the Potency was “inactive”.
With `O=C(CO)[C@@H](O)[C@H](O)[C@H](O)CO` the Potency was “inactive”.
In the case of `C=CC(C)(CCC=C(C)C)OC(=O)CC` (stereo not drawn), the Potency was “inactive”.
For `CN(C)[C@@H]1C(=O)C(C(=O)NCN2CCCC2)=C(O)[C@@]2(O)C(=O)C3=C(O)c4c(O)cccc4[C@@](C)(O)C3C[C@@H]12` (stereo partly drawn), the Potency was “inactive”.
With `Clc1cc(Cl)cc(Cl)c1` the Potency was “inactive”.
With `O=C1CCCCCCCCCCCCCCO1` the Potency was “inactive”.
With `CCCO[Si](OCCC)(OCCC)OCCC` the Potency was “inactive”.
For `C=COCC1CCC(COC=C)CC1` (stereo not drawn), the Potency was “inactive”.
In the case of `O=Cc1cccc(Br)c1`, the Potency was “inactive”.
In the case of `C[N+](C)(CCOc1ccccc1)Cc1cccs1`, the Potency was “inactive”.
In the case of `CN1CCC(=C2c3ccccc3CCc3cccnc32)CC1`, the Potency was “inactive”.
With `CCCCc1ccc2c(n1)[C@@H](c1ccc(OC)cc1C[C@H](C)C(=O)O)[C@H](C(=O)O)[C@H]2c1ccc2c(c1)OCO2` the Potency was “inactive”.
With `CC(=O)c1ccc2ccccc2c1` the Potency was “inactive”.
In the case of `CC(C)c1ccc2ncccc2c1`, the Potency was “inactive”.
In the case of `c1ccc(Cc2ccccc2)cc1`, the Potency was “inactive”.
In the case of `C=C(C)C(=O)OCC1CCCO1` (stereo not drawn), the Potency was “inactive”.
In the case of `CN(C)CCCN(C)CCCN(C)C`, the Potency was “inactive”.
For `O=S(=O)(O)c1cc(O)c(O)c(S(=O)(=O)O)c1`, the Potency was “inactive”.
With `O=[N+]([O-])c1cncn1CCN1CCOCC1` the Potency was “inactive”.
In the case of `CCOC(=O)OC(C)OC1=C(C(=O)Nc2ccccn2)N(C)S(=O)(=O)c2ccccc21` (stereo not drawn), the Potency was “inactive”.
For `CCC(C)(CCCC(C)C)OC(C)=O` (stereo not drawn), the Potency was “inactive”.
In the case of `CC1(C)[C@@H]2CC[C@@]1(C)[C@H](O)C2`, the Potency was “inactive”.
For `CCN[C@H]1C[C@H](C)S(=O)(=O)c2sc(S(N)(=O)=O)cc21`, the Potency was “inactive”.
In the case of `O=CN(CCO)CCO`, the Potency was “inactive”.
